Data published in PubChem BioAssay (NCATS).
Records with an inconclusive call do not appear. The source holds several records for some structures; these can differ, active in one and inactive in another. The source made the active and inactive calls. Calls follow the shape of the dose curve; as a rule, active = well fitted curve in the direction sought with a large enough effect; inconclusive = small, poorly fitted or top-dose-only effect, or another doubt; inactive = no such curve, though single readings can be large; an effect the other way counts as inactive or inconclusive.

Assays:
[1] = target: Metallo-beta-lactamase type 2 (Klebsiella pneumoniae) (UniProt C7C422); assay: qHTS to identify inhibitors of the New Delhi Metallo-beta-lactamase (NDM): assay validation screen against the NCATS LOPAC Collection (AID 1794843);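 also: nitrocefin turnover by NDM-1 measured as 485 nm absorbance at plateau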
Method in brief: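 NDM-1 at 2 nM final in 50 mM HEPES pH 7.0 with 1 uM ZnSO4 and 0.01% Tween20 was preincubated with library compounds in DMSO. Nitrocefin (50 uM stock) was then added, and absorbance at 485 nm was read at the kinetic plateau.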

[2] = target: Glutathione peroxidase 1 (Homo sapiens) (UniProt P07203); assay: Primary qHTS Assay for Inhibitors of Recombinant Selenoprotein Glutathione Peroxidase 1 (GPX1) (AID 1845191); also: nearly all actives have a fitted effect of over 65% in size; also: potency is read from the fitted curve at half-maximal effect
Method in brief: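 NADPH consumption tracked by fluorescence at 340/450 nm between t=0 and t=15 min, room temperature. Final mix: 10 nM GPX1, 100 nM glutathione reductase, 1 mM GSH, 0.5 mM NADPH, 0.5 mM cumene hydroperoxide, 0.01% BSA; 30 min compound–enzyme preincubation.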

[3] = target: Phospholipid hydroperoxide glutathione peroxidase GPX4 (Homo sapiens) (UniProt P36969); assay: Primary qHTS Assay for Inhibitors of Recombinant Selenoprotein Glutathione Peroxidase 4 (GPX4) (AID 1845192); also: nearly all actives have a fitted effect of over 65% in size
Method in brief: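 NADPH consumption followed by fluorescence at 340/450 nm, t=0 and after 15 min at room temperature. Reaction started with cumene hydroperoxide (0.5 mM final) after 30 min compound–GPX4 preincubation; final 200 nM GPX4, 100 nM GR, 1 mM GSH, 0.5 mM NADPH.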

[4] = Quantitative High-Throughput drug screen in 47 multiple myeloma cell lines against the NCATS MIPE library collection: EJM_DSMZ cell viability assay (AID 1918926; also: nearly all actives have a fitted effect of over 30% in size; also: potency is read from the fitted curve at half-maximal effect)
Method in brief: (§1)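 Primary qHTS used for cherry-picking: cells at 500/well, library compounds for 48 h (37C, 5% CO2), luminescent ATP assay.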

[5] = Quantitative High-Throughput drug screen in 47 multiple myeloma cell lines against the NCATS MIPE library collection: Karpas620_DSMZ cell viability assay (AID 1918959); also: nearly all actives have a fitted effect of over 30% in size; also: potency is read from the fitted curve at half-maximal effect
Method in brief: (§2)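 Myeloma cells (500 per well) were exposed to MIPE 4.0 compounds by pin transfer and incubated 48 hours at 37C, 5% CO2. Viability was read as ATP by CellTiter-Glo luminescence, normalised to DMSO (100%) and media-only (0%) wells.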

[6] = Quantitative High-Throughput drug screen in 47 multiple myeloma cell lines against the NCATS MIPE library collection: KMM1_JCRB cell viability assay (AID 1918960); also: nearly all actives have a fitted effect of over 30% in size; also: potency is read from the fitted curve at half-maximal effect
Method in brief: (§3)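 Each line was plated at 500 cells/well and treated 48 h with library drugs. Viability came from CellTiter-Glo luminescence relative to DMSO and cell-free medium controls.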

[7] = Quantitative High-Throughput drug screen in 47 multiple myeloma cell lines against the NCATS MIPE library collection: AMO1_DSMZ cell viability assay (AID 1918927; also: nearly all actives have a fitted effect of over 30% in size; also: potency is read from the fitted curve at half-maximal effect)
Method in brief: as §1

[8] = Quantitative High-Throughput drug screen in 47 multiple myeloma cell lines against the NCATS MIPE library collection: ARP1_JJKsccF8 cell viability assay (AID 1918928; also: nearly all actives have a fitted effect of over 40% in size; also: potency is read from the fitted curve at half-maximal effect)
Method in brief: as §3

[9] = Quantitative High-Throughput drug screen in 47 multiple myeloma cell lines against the NCATS MIPE library collection: ARD_JJKsccE7 cell viability assay (AID 1918929; also: potency is read from the fitted curve at half-maximal effect)
Method in brief: as §1

[10] = Quantitative High-Throughput drug screen in 47 multiple myeloma cell lines against the NCATS MIPE library collection: Delta47_JCRB cell viability assay (AID 1918925; also: nearly all actives have a fitted effect of over 45% in size; also: potency is read from the fitted curve at half-maximal effect)
Method in brief: as §1

[11] = Quantitative High-Throughput drug screen in 47 multiple myeloma cell lines against the NCATS MIPE library collection: Karpas417_ECACC cell viability assay (AID 1918961); conditions: Karpas417 myeloma viability, CellTiter-Glo ATP luminescence, 48 h; viability (% of DMSO): at 45.8 µM (top of the series); also: potency is read from the fitted curve at half-maximal effect
Method in brief: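 CellTiter-Glo ATP luminescence gave viability after 48 h compound treatment at 37C of 500 multiple myeloma cells per well. Normalisation used DMSO-only wells as 100% and media-only wells as 0% viability; primary qHTS of approved and investigational drugs.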

[12] = target: Luciferin 4-monooxygenase (Photinus pyralis) (UniProt P08659); assay: Primary firefly luciferase (FLuc) qHTS assay for identification of artifact compounds. (AID 1845220); conditions: outcome: dose series up to 54.1 µM; also: nearly all actives have a fitted effect of over 60% in size
Method in brief: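 Compounds sat 15 min at room temperature with 10 uM luciferin and 10 uM ATP (pH 7.6 Tris acetate). Firefly luciferase (10 nM final) was then added, and luminescence was read 5 min later. Data normalized to no-enzyme and DMSO controls were Hill-fitted.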

[13] = Primary fluorescence-based thiol-reactive (MSTI) qHTS assay for identification of artifact compounds. (AID 1845221);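 also: thiol-reactive compounds lower the probe fluorescence signal; nearly all actives have a fitted effect of over 65% in size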
Method in brief: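 MSTI probe at 4 uM final in 2% DMSO/PBS pH 7.4; compounds, 1 h at room temperature in dark. Fluorescence Ex/Em 525/598 nm, normalised to Acetyl-MSTI and MSTI, fitted to 4-parameter Hill.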

[14] = Primary redox qHTS assay for identification of artifact compounds. (AID 1845223)
Method in brief: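 Redox-cycling detection via DTT (250 uM final) oxidation coupled to Amplex Red (25 uM)/HRP (250 mU/mL) in HBSS. 15 min preincubation plus 30 min after DTT, room temperature. Ex/Em 525/598 nm; 4-parameter Hill fit against DMSO and 10 uM DA3003.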

[15] = Quantitative High-Throughput drug screen in 47 multiple myeloma cell lines against the NCATS MIPE library collection: FR4_PLB cell viability assay (AID 1918924; also: nearly all actives have a fitted effect of over 35% in size; also: potency is read from the fitted curve at half-maximal effect)
Method in brief: as §2

[16] = tested on: Nanoluciferase (engineered Oplophorus gracilirostris luciferase); assay: Primary Nanoluciferase (NLuc) qHTS assay for identification of artifact compounds. (AID 1845222)
Method in brief: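 Luminescence from secreted NLuc (filtered, 1:55-diluted S16 cell medium) read 5 min after Nano-Glo substrate; compounds preincubated 15 min, RT. Hill fits of inhibition normalized to DMSO and no-enzyme.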

Measured: Potency

Chain of Phospholipid hydroperoxide glutathione peroxidase GPX4 (Homo sapiens) (P36969 whole entry, looked up): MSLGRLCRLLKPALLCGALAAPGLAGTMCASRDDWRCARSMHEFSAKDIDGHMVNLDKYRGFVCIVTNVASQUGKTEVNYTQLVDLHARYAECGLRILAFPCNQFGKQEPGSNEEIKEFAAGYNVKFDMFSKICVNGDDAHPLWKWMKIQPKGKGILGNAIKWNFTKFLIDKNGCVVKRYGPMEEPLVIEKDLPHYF
Chain of Glutathione peroxidase 1 (Homo sapiens) (P07203 whole entry, looked up): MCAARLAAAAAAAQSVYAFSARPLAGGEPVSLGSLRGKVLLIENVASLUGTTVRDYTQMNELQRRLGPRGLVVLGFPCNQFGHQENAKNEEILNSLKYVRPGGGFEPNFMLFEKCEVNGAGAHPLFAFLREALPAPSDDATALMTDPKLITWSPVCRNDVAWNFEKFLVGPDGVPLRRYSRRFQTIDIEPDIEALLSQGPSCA
Chain of Metallo-beta-lactamase type 2 (Klebsiella pneumoniae) (C7C422 whole entry, looked up): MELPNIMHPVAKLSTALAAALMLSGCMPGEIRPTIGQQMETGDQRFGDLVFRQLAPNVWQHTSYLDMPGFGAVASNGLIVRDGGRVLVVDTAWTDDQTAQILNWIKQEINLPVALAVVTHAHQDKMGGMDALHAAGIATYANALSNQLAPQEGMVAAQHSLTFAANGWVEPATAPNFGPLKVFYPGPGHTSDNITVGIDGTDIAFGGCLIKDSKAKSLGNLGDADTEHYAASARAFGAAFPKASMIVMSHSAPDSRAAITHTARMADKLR

N[C@@H](Cc1c[nH]c2ccc(O)cc12)C(=O)O
active: [6] 18.7 µM
inactive: [1] | [2] | [3] | [4] | [5]

CC(CCc1ccc(O)cc1)NCCc1ccc(O)c(O)c1 (stereo not drawn)
inactive: [1] | [2]
active: [4] 20.9 µM | [7] 18.7 µM | [8] 20.9 µM | [9] 16.6 µM | [5] 13.2 µM | [6] 29.6 µM

COc1ccc2c(c1)c(CC(=O)O)c(C)n2C(=O)c1ccc(Cl)cc1
inactive: [2] | [3] | [8] | [5] | [6]
active: [10] 16.6 µM

O=C(c1ccc(OCCN2CCCCC2)cc1)c1c(-c2ccc(O)cc2)sc2cc(O)ccc12
active: [7] 20.9 µM | [9] 26.4 µM | [5] 26.4 µM | [6] 20.9 µM | [11] 18.7 µM
inactive: [1] | [2]

CC(C)Cc1ccc(C(C)C(=O)O)cc1 (stereo not drawn)
inactive: [1] | [2] | [7] | [8] | [9] | [5] | [6]

CN(C)CCCN1c2ccccc2CCc2ccc(Cl)cc21
active: [4] 0.264 µM | [7] 1.05 µM | [9] 8.33 µM | [5] 16.6 µM | [6] 11.8 µM
inactive: [1] | [2]

CC1(CN2CCC(n3c(=O)[nH]c4ccccc43)CC2)OCc2ccccc2-n2cccc21 (stereo not drawn)
inactive: [2] | [3] | [8] | [9] | [5] | [6]

C[C@@H]1CC(=O)NN=C1c1ccc(NN=C(C#N)C#N)cc1
active: [10] 18.7 µM | [8] 23.5 µM
inactive: [2] | [7] | [9] | [5] | [6]

CS(=O)(=O)CCNCc1ccc(-c2ccc3ncnc(Nc4ccc(OCc5cccc(F)c5)c(Cl)c4)c3c2)o1
inactive: [2] | [12] | [13] | [14]
active: [15] 14.8 µM | [10] 0.235 µM | [4] 0.0235 µM | [7] 2.35 µM | [9] 6.62 µM | [5] 18.7 µM | [6] 13.2 µM | [11] 6.62 µM

CN(C)C(=N)N=C(N)N
inactive: [10] | [4] | [7] | [9] | [6]

Cn1ccc2cc3c(cc21)CCN3C(=O)Nc1cccnc1
inactive: [1] | [2] | [4] | [8] | [5]
active: [7] 23.5 µM

CN(C)CCOC(c1ccccc1)c1ccccc1
inactive: [2] | [4] | [7] | [8] | [5] | [6]
active: [10] 8.33 µM

Clc1ccccc1C(c1ccccc1)(c1ccccc1)n1ccnc1
active: [11] 0.0093 µM
inactive: [2] | [3] | [4]

NCCCCCC(=O)O
inactive: [1] | [2] | [4] | [7] | [9] | [5] | [6]

CC12CC3CC(C)(C1)CC(N)(C3)C2
inactive: [2] | [8] | [9] | [5] | [11]

Cn1cnc2c1c(=O)[nH]c(=O)n2C
active: [4] 20.9 µM | [7] 9.35 µM | [8] 14.8 µM | [9] 7.43 µM | [5] 7.43 µM | [6] 7.43 µM | [11] 9.35 µM
inactive: [1] | [2]

Cc1ccccc1N1C(=O)c2cc(S(N)(=O)=O)c(Cl)cc2NC1C (stereo not drawn)
inactive: [2] | [10] | [4] | [7] | [8] | [9] | [5] | [6]

COc1ccccc1OCC(O)CN1CCN(CC(=O)Nc2c(C)cccc2C)CC1 (stereo not drawn)
inactive: [2] | [3] | [15] | [4] | [7] | [8] | [9] | [6]

CC(COc1ccccc1)N(CCCl)Cc1ccccc1 (stereo not drawn)
inactive: [2] | [3] | [7] | [8] | [6]
active: [9] 16.6 µM

COc1cc2nc(N3CCN(C(=O)c4ccco4)CC3)nc(N)c2cc1OC
active: [7] 5.9 µM | [8] 26.4 µM | [9] 9.35 µM | [5] 5.26 µM | [6] 9.35 µM
inactive: [1] | [3]

CN1CCN2c3ccccc3Cc3ccccc3C2C1 (stereo not drawn)
inactive: [1] | [2] | [5]

CC1(C)O[C@H]2CC(=O)OC[C@]23[C@H]2CC[C@@]4(C)[C@H](c5ccoc5)OC(=O)[C@H]5O[C@]54[C@]2(C)C(=O)C[C@@H]13
not listed: [1] | [10] | [11] | [14] | [15]
inactive: all other assays above

NC(CO)C(=O)NNCc1ccc(O)c(O)c1O (stereo not drawn)
active: [8] 23.5 µM
inactive: [1] | [2] | [7] | [9] | [5]

O=C(C1CCCCC1)N1CC(=O)N2CCc3ccccc3C2C1 (stereo not drawn)
not listed: [1] | [11] | [12] | [13] | [14] | [16]
inactive: all other assays above

CCc1cccc2c3c([nH]c12)C(CC)(CC(=O)O)OCC3 (stereo not drawn)
inactive: [1] | [2] | [4] | [7] | [8] | [9] | [5] | [6] | [11]

COc1cc2nc(N3CCN(C(=O)C4COc5ccccc5O4)CC3)nc(N)c2cc1OC (stereo not drawn)
inactive: [1] | [4]
18 µM (active) and inactive: [2]
active: [6] 5.9 µM

COC(=O)Nc1nc2ccc(C(=O)c3cccs3)cc2[nH]1
active: [7] 0.001 µM | [8] 0.0042 µM | [9] 0.001 µM | [5] 0.0017 µM | [6] 0.001 µM
inactive: [1] | [2]
